Source: the supplement of paper PMC8728848
The full list was thinned out, with the strongest signals kept by preference.

Assays:
Assay in all cases: glycan array binding signal (z-score within array); higher = stronger binding
Settings in all cases: glycan notation: IUPAC condensed, linker removed
[1] = biological target: Fuc(a1-2)Gal(b1-3)[Fuc(a1-4)]GlcNAc
Procedure, shortened: (§1)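 Columns mapping to the same glycan were averaged after glycan names were converted to IUPAC-condensed notation. The data come from 3228 arrays in the Consortium for Functional Glycomics database, limited to those with an available protein sequence. Binding is reported as a within-array Z-score averaged across arrays of one protein sequence and across linkers.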

[2] = biological target: Fuc(a1-2)Gal(b1-4)GlcNAc(b1-3)Gal(b1-4)GlcNAc
Procedure, shortened: as §1

[3] = biological target: Fuc(a1-2)Gal6S(b1-4)GlcNAc
Procedure, shortened: as §1

[4] = biological target: Fuc(a1-2)[Gal(a1-3)]Gal(b1-3)GlcNAc
Procedure, shortened: as §1

[5] = biological target: Fuc(a1-2)[Gal(a1-3)]Gal(b1-4)Glc
Procedure, shortened: as §1

[6] = biological target: Fuc(a1-2)[Gal(a1-3)]Gal(b1-4)GlcNAc
Procedure, shortened: as §1

[7] = biological target: Fuc(a1-3)[Gal(b1-4)]Glc6S
Procedure, shortened: as §1

[8] = biological target: Fuc(a1-3)[Gal(b1-4)]GlcNAc(b1-3)Gal(b1-3)[Fuc(a1-4)]GlcNAc
Procedure, shortened: as §1

[9] = biological target: Fuc(a1-3)[Gal(b1-4)]GlcNAc(b1-4)Gal(b1-4)[Fuc(a1-3)]GlcNAc(b1-4)Gal(b1-4)[Fuc(a1-3)]GlcNAc
Procedure, shortened: as §1

[10] = biological target: Gal(a1-3)Gal(b1-4)[Fuc(a1-3)]GalNAc
Procedure, shortened: as §1

[11] = biological target: Gal(a1-3)[Gal(a1-4)]Gal(b1-4)GlcNAc
Procedure, shortened: as §1

Gal(a1-4)Gal(b1-4)Gal = biological target: Gal(a1-4)Gal(b1-4)Gal
Procedure, shortened: as §1

Gal(a1-4)Gal(b1-4)GalNAc = biological target: Gal(a1-4)Gal(b1-4)GalNAc
Procedure, shortened: as §1

Gal(b1-3)Gal = biological target: Gal(b1-3)Gal
Procedure, shortened: as §1

[12] = biological target: Gal(b1-3)[Fuc(a1-4)]GlcNAc(b1-3)Gal(b1-4)GlcNAc
Procedure, shortened: as §1

[13] = biological target: Gal(b1-4)GlcNAc(b1-3)Gal(b1-4)GlcNAc
Procedure, shortened: as §1

[14] = biological target: Gal3S(b1-3)[Fuc(a1-4)]GlcNAc
Procedure, shortened: as §1

GalNAc(a1-3)GalNAc = biological target: GalNAc(a1-3)GalNAc
Procedure, shortened: as §1

[15] = biological target: GlcNAc(b1-2)Man(a1-3)[GlcNAc(b1-2)Man(a1-6)]Man(b1-4)GlcNAc(b1-4)GlcNAc
Procedure, shortened: as §1

GlcNAc(b1-3)Gal = biological target: GlcNAc(b1-3)Gal
Procedure, shortened: as §1

GlcNAc(b1-3)GalNAc = biological target: GlcNAc(b1-3)GalNAc
Procedure, shortened: as §1

GlcNAc(b1-6)GalNAc = biological target: GlcNAc(b1-6)GalNAc
Procedure, shortened: as §1

Man(a1-2)Man(a1-3)Man = biological target: Man(a1-2)Man(a1-3)Man
Procedure, shortened: as §1

[16] = biological target: Neu5Ac(a2-3)Gal(b1-4)GlcNAc(b1-3)Gal(b1-4)GlcNAc
Procedure, shortened: as §1

[17] = biological target: Neu5Ac(a2-3)Gal(b1-4)[Fuc(a1-3)]GlcNAc(b1-3)Gal
Procedure, shortened: as §1

[18] = biological target: Neu5Ac(a2-3)Gal(b1-4)[Fuc(a1-3)]GlcNAc(b1-3)Gal(b1-4)GlcNAc
Procedure, shortened: as §1

[19] = biological target: Neu5Ac(a2-3)Gal6S(b1-4)GlcNAc
Procedure, shortened: as §1

[20] = biological target: Neu5Ac(a2-8)Neu5Ac(a2-3)[GalNAc(b1-4)]Gal(b1-4)Glc
Procedure, shortened: as §1

[21] = biological target: Neu5Gc(a2-6)Gal(b1-4)GlcNAc
Procedure, shortened: as §1

B1: IDGF2 (Drosophila melanogaster), Q9V3D4 (protein)
chain: MKAWIWFTFVACLFAASTEAASNLVCYYDSSSYTREGLGKLLNPDLEIALQFCSHLVYGYAGLRGENLQAYSMNENLDIYKHQFSEVTSLKRKYPHLKVLLSVGGDHDIDPDHPNKYIDLLEGEKVRQIGFIRSAYDLVKTYGFDGLDLAYQFPKNKPRKVHGDLGLAWKSIKKLFTGDFIVDPHAALHKEQFTALVRDVKDSLRADGFLLSLTVLPNVNSTWYFDIPALNGLVDFVNLATFDFLTPARNPEEADYSAPIYHPDGSKDRLAHLNADFQVEYWLSQGFPSNKINLGVATYGNAWKLTKDSGLEGVPVVPETSGPAPEGFQSQKPGLLSYAEICGKLSNPQNQFLKGNESPLRRVSDPTKRFGGIAYRPVDGQITEGIWVSYDDPDSASNKAAYARVKNLGGVALFDLSYDDFRGQCSGDKYPILRAIKYRLHHHHHH
glycan array binding signal (z-score) [1]: -0.463
glycan array binding signal (z-score) [2]: -0.26
glycan array binding signal (z-score) [3]: -0.274
glycan array binding signal (z-score) [4]: 8.27
glycan array binding signal (z-score) [5]: 6.99
glycan array binding signal (z-score) [6]: 7.65
glycan array binding signal (z-score) [7]: 0.706
glycan array binding signal (z-score) [8]: 0.936
glycan array binding signal (z-score) [9]: -0.319
glycan array binding signal (z-score) [10]: -0.365
glycan array binding signal (z-score) [11]: -0.273
glycan array binding signal (z-score) (Gal(a1-4)Gal(b1-4)Gal): -0.196
glycan array binding signal (z-score) (Gal(a1-4)Gal(b1-4)GalNAc): -0.481
glycan array binding signal (z-score) (Gal(b1-3)Gal): 0.071
glycan array binding signal (z-score) [12]: 0.056
glycan array binding signal (z-score) [13]: -0.325
glycan array binding signal (z-score) [14]: 0.072
glycan array binding signal (z-score) (GalNAc(a1-3)GalNAc): -0.398
glycan array binding signal (z-score) [15]: -0.223
glycan array binding signal (z-score) (GlcNAc(b1-3)Gal): 0.066
glycan array binding signal (z-score) (GlcNAc(b1-3)GalNAc): 0.032
glycan array binding signal (z-score) (GlcNAc(b1-6)GalNAc): -0.197
glycan array binding signal (z-score) (Man(a1-2)Man(a1-3)Man): -0.128
glycan array binding signal (z-score) [16]: -0.3
glycan array binding signal (z-score) [17]: 0.239
glycan array binding signal (z-score) [18]: 0.148
glycan array binding signal (z-score) [19]: -0.073
glycan array binding signal (z-score) [20]: -0.271
glycan array binding signal (z-score) [21]: 0.622
